Data from article PMC8384837, “Expanding the binding specificity for RNA recognition by a PUF domain”.
Where a chain is given by its changes, count along the chain named.

What was measured:
Test in all cases: yeast three-hybrid, YBZ-1, SC-Leu-His + 0.5 mM 3-AT, 4 days
Conditions in all cases: tags: N-Gal4 AD-HA kept; label: inside an RPR1-promoter hybrid RNA with tandem MS2 sites; ssRNA
PUM1 PUF domain R5-LWG = PUM1 PUF domain R5-LWG (Homo sapiens, UniProt Q14671 828-1176, C1007L;R1008W;Q1011G)
Method in brief: (§1)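 The interaction score is the log change in variant frequency from input to selection. Scores were computed in log2 with a pseudocount of 1 for absent variants, using Illumina sequencing of PCR-amplified repeat regions. The input came from four days on SC-Leu and the selection from four days on SC-Leu-His + 0.5 mM 3-AT. The cells were strain YBZ-1 (LexA–MS2 coat fusion, HIS3 reporter) co-expressing Pumilio-1 PUF domain libraries and matching RNA elements from a centromeric plasmid.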

PUM1 PUF domain R4-RHV = PUM1 PUF domain R4-RHV (Homo sapiens, UniProt Q14671 828-1176, N971R;Q975V)
Method in brief: as §1

PUM1 PUF domain R4-FGS = PUM1 PUF domain R4-FGS (Homo sapiens, UniProt Q14671 828-1176, N971F;H972G;Q975S)
Method in brief: as §1

PUM1 PUF domain R6-CHC = molecular target: T1, PUM1 PUF domain R6-CHC (Homo sapiens, UniProt Q14671 828-1176, N1043C;Y1044H;Q1047C)
T1 sequence: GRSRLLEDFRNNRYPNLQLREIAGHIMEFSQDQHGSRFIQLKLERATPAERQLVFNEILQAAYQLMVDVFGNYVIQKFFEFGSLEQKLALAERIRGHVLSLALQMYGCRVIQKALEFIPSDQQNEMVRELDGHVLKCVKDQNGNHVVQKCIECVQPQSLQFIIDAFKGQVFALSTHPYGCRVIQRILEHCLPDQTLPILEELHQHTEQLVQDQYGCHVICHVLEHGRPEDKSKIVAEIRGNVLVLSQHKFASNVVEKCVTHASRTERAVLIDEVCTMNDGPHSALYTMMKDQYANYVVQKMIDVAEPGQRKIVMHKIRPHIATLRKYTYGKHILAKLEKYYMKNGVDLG
Method in brief: as §1

PUM1 PUF domain R8-KWA = PUM1 PUF domain R8-KWA (Homo sapiens, UniProt Q14671 828-1176, N1122K;Y1123W;Q1126A)
Method in brief: as §1

PUM1 PUF domain R1-RAS = PUM1 PUF domain R1-RAS (Homo sapiens, UniProt Q14671 828-1176, S863R;R864A;Q867S)
Method in brief: as §1

PUM1 PUF domain R7-RVI = PUM1 PUF domain R7-RVI (Homo sapiens, UniProt Q14671 828-1176, S1079R;N1080V;E1083I)
Method in brief: as §1

PUM1 PUF domain R3-FSE = PUM1 PUF domain R3-FSE (Homo sapiens, UniProt Q14671 828-1176, C935F;R936S;Q939E)
Method in brief: as §1

PUM1 PUF domain R3-MWS = PUM1 PUF domain R3-MWS (Homo sapiens, UniProt Q14671 828-1176, C935M;R936W;Q939S)
Method in brief: as §1

PUM1 PUF domain R5-QLR = PUM1 PUF domain R5-QLR (Homo sapiens, UniProt Q14671 828-1176, C1007Q;R1008L;Q1011R)
Method in brief: as §1

PUM1 PUF domain R1-KGR = PUM1 PUF domain R1-KGR (Homo sapiens, UniProt Q14671 828-1176, S863K;R864G;Q867R)
Method in brief: as §1

PUM1 PUF domain R5-DFV = PUM1 PUF domain R5-DFV (Homo sapiens, UniProt Q14671 828-1176, C1007D;R1008F;Q1011V)
Method in brief: as §1

PUM1 PUF domain R1-RGQ = PUM1 PUF domain R1-RGQ (Homo sapiens, UniProt Q14671 828-1176, S863R;R864G)
Method in brief: as §1

PUM1 PUF domain R7-RRI = PUM1 PUF domain R7-RRI (Homo sapiens, UniProt Q14671 828-1176, S1079R;N1080R;E1083I)
Method in brief: as §1

PUM1 PUF domain R8-YWK = PUM1 PUF domain R8-YWK (Homo sapiens, UniProt Q14671 828-1176, N1122Y;Y1123W;Q1126K)
Method in brief: as §1

PUM1 PUF domain R6-CYL = molecular target: T2, PUM1 PUF domain R6-CYL (Homo sapiens, UniProt Q14671 828-1176, N1043C;Q1047L)
T2 sequence: T1 sequence with H217Y, C220L
Method in brief: as §1

PUM1 PUF domain R6-CYI = molecular target: T3, PUM1 PUF domain R6-CYI (Homo sapiens, UniProt Q14671 828-1176, N1043C;Q1047I)
T3 sequence: T1 sequence with H217Y, C220I
Method in brief: as §1

PUM1 PUF domain R6-MWE = molecular target: T4, PUM1 PUF domain R6-MWE (Homo sapiens, UniProt Q14671 828-1176, N1043M;Y1044W;Q1047E)
T4 sequence: T1 sequence with C216M, H217W, C220E
Method in brief: as §1

PUM1 PUF domain R2-AFW = PUM1 PUF domain R2-AFW (Homo sapiens, UniProt Q14671 828-1176, N899A;Y900F;Q903W)
Method in brief: as §1

PUM1 PUF domain R3-DAK = PUM1 PUF domain R3-DAK (Homo sapiens, UniProt Q14671 828-1176, C935D;R936A;Q939K)
Method in brief: as §1

Chain of PUM1 PUF domain R1-RAS (Q14671 828-1176 S863R/R864A/Q867S): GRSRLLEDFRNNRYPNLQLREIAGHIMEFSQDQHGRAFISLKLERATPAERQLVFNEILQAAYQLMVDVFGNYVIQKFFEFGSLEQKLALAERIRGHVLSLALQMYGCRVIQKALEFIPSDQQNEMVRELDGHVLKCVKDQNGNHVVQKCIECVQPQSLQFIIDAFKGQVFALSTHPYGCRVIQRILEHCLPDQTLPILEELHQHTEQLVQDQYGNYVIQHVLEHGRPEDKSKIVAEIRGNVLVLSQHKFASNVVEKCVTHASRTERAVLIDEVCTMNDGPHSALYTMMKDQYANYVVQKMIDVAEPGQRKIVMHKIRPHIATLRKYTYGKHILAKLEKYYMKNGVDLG
Chain of PUM1 PUF domain R1-KGR (Q14671 828-1176 S863K/R864G/Q867R): as the sequence (Q14671 828-1176 S863R/R864A/Q867S) above, with R36K, A37G, S40R counted along it
Chain of PUM1 PUF domain R5-DFV (Q14671 828-1176 C1007D/R1008F/Q1011V): as the sequence (Q14671 828-1176 S863R/R864A/Q867S) above, with R36S, A37R, S40Q, C180D, R181F, Q184V counted along it

With “GGCUAGAACUAGUGGAUCCCCCGGCGCCCGGCGGCUCGAGCCCGGGUAAGUGUAAAUAGUCUGCAUGCCGCCGGGCGCCAUGCCUGCAGGUCGACUCUAGAAAACAUG” the binding signal (PUM1 PUF domain R5-LWG) was 2.19 log2 enrichment (interaction score), the binding signal (PUM1 PUF domain R4-RHV) was 2.5 log2 enrichment (interaction score) and the binding signal (PUM1 PUF domain R4-FGS) was 0.95 log2 enrichment (interaction score). For the same sequence, the binding signal (PUM1 PUF domain R6-CHC) was 3.57 log2 enrichment (interaction score) and the binding signal (PUM1 PUF domain R8-KWA) was 2.67 log2 enrichment (interaction score).
For “GGCUAGAACUAGUGGAUCCCCCGGCGCCCGGCGGCUCGAGCCCGGGUAAGUGUAAAUGGUCUGCAUGCCGCCGGGCGCCAUGCCUGCAGGUCGACUCUAGAAAACAUG”, the binding signal (PUM1 PUF domain R1-RAS) was 1.5 log2 enrichment (interaction score).
In the case of “GGCUAGAACUAGUGGAUCCCCCGGCGCCCGGCGGCUCGAGCCCGGGUAAGUUUAAAUAGUCUGCAUGCCGCCGGGCGCCAUGCCUGCAGGUCGACUCUAGAAAACAUG”, the binding signal (PUM1 PUF domain R7-RVI) is reported as 2.39 log2 enrichment (interaction score).
In the case of “GGCUAGAACUAGUGGAUCCCCCGGCGCCCGGCGGCUCGAGCCCGGGUAAGUGUAAGUAGUCUGCAUGCCGCCGGGCGCCAUGCCUGCAGGUCGACUCUAGAAAACAUG”, the binding signal (PUM1 PUF domain R3-FSE) is reported as 3.22 log2 enrichment (interaction score) and the binding signal (PUM1 PUF domain R3-MWS) is reported as 5.62 log2 enrichment (interaction score).
In the case of “GGCUAGAACUAGUGGAUCCCCCGGCGCCCGGCGGCUCGAGCCCGGGUAAGUGUACAUAGUCUGCAUGCCGCCGGGCGCCAUGCCUGCAGGUCGACUCUAGAAAACAUG”, the binding signal (PUM1 PUF domain R4-RHV) is reported as 2.18 log2 enrichment (interaction score) and the binding signal (PUM1 PUF domain R4-FGS) is reported as 2.32 log2 enrichment (interaction score).
For “GGCUAGAACUAGUGGAUCCCCCGGCGCCCGGCGGCUCGAGCCCGGGUAAGUGUUAAUAGUCUGCAUGCCGCCGGGCGCCAUGCCUGCAGGUCGACUCUAGAAAACAUG”, the binding signal (PUM1 PUF domain R5-LWG) was 3.88 log2 enrichment (interaction score) and the binding signal (PUM1 PUF domain R5-QLR) was 0.88 log2 enrichment (interaction score).
For “GGCUAGAACUAGUGGAUCCCCCGGCGCCCGGCGGCUCGAGCCCGGGUAAGUGUAAAUCGUCUGCAUGCCGCCGGGCGCCAUGCCUGCAGGUCGACUCUAGAAAACAUG”, the binding signal (PUM1 PUF domain R1-RAS) was 3.1 log2 enrichment (interaction score) and the binding signal (PUM1 PUF domain R1-KGR) was 3.57 log2 enrichment (interaction score).
For “GGCUAGAACUAGUGGAUCCCCCGGCGCCCGGCGGCUCGAGCCCGGGUAAGUGUCAAUAGUCUGCAUGCCGCCGGGCGCCAUGCCUGCAGGUCGACUCUAGAAAACAUG”, the binding signal (PUM1 PUF domain R5-QLR) was 6.43 log2 enrichment (interaction score).
“GGCUAGAACUAGUGGAUCCCCCGGCGCCCGGCGGCUCGAGCCCGGGUAAGUGUGAAUAGUCUGCAUGCCGCCGGGCGCCAUGCCUGCAGGUCGACUCUAGAAAACAUG” was tested, and the binding signal (PUM1 PUF domain R5-DFV) was 3.55 log2 enrichment (interaction score).
In the case of “GGCUAGAACUAGUGGAUCCCCCGGCGCCCGGCGGCUCGAGCCCGGGUAAGUGUAAAUUGUCUGCAUGCCGCCGGGCGCCAUGCCUGCAGGUCGACUCUAGAAAACAUG”, the binding signal (PUM1 PUF domain R1-RGQ) is reported as 2.29 log2 enrichment (interaction score), the binding signal (PUM1 PUF domain R1-RAS) is reported as 2.89 log2 enrichment (interaction score) and the binding signal (PUM1 PUF domain R1-KGR) is reported as 4.34 log2 enrichment (interaction score).
In the case of “GGCUAGAACUAGUGGAUCCCCCGGCGCCCGGCGGCUCGAGCCCGGGUAAGUCUAAAUAGUCUGCAUGCCGCCGGGCGCCAUGCCUGCAGGUCGACUCUAGAAAACAUG”, the binding signal (PUM1 PUF domain R7-RRI) is reported as 5.69 log2 enrichment (interaction score).
In the case of “GGCUAGAACUAGUGGAUCCCCCGGCGCCCGGCGGCUCGAGCCCGGGUAAGCGUAAAUAGUCUGCAUGCCGCCGGGCGCCAUGCCUGCAGGUCGACUCUAGAAAACAUG”, the binding signal (PUM1 PUF domain R8-YWK) is reported as 2.04 log2 enrichment (interaction score) and the binding signal (PUM1 PUF domain R8-KWA) is reported as 3.8 log2 enrichment (interaction score).
For “GGCUAGAACUAGUGGAUCCCCCGGCGCCCGGCGGCUCGAGCCCGGGUAAGUGUAUAUAGUCUGCAUGCCGCCGGGCGCCAUGCCUGCAGGUCGACUCUAGAAAACAUG”, the binding signal (PUM1 PUF domain R4-RHV) was 4.8 log2 enrichment (interaction score) and the binding signal (PUM1 PUF domain R4-FGS) was 2.78 log2 enrichment (interaction score).
For “GGCUAGAACUAGUGGAUCCCCCGGCGCCCGGCGGCUCGAGCCCGGGUAAGUGAAAAUAGUCUGCAUGCCGCCGGGCGCCAUGCCUGCAGGUCGACUCUAGAAAACAUG”, the binding signal (PUM1 PUF domain R6-CYL) was 5.18 log2 enrichment (interaction score) and the binding signal (PUM1 PUF domain R6-CYI) was 5.81 log2 enrichment (interaction score).
With “GGCUAGAACUAGUGGAUCCCCCGGCGCCCGGCGGCUCGAGCCCGGGUAAGUGGAAAUAGUCUGCAUGCCGCCGGGCGCCAUGCCUGCAGGUCGACUCUAGAAAACAUG” the binding signal (PUM1 PUF domain R6-MWE) was 4.52 log2 enrichment (interaction score).
With “GGCUAGAACUAGUGGAUCCCCCGGCGCCCGGCGGCUCGAGCCCGGGUAAGUGUAAAGAGUCUGCAUGCCGCCGGGCGCCAUGCCUGCAGGUCGACUCUAGAAAACAUG” the binding signal (PUM1 PUF domain R2-AFW) was 1.14 log2 enrichment (interaction score).
“GGCUAGAACUAGUGGAUCCCCCGGCGCCCGGCGGCUCGAGCCCGGGUAAGUGUAAAAAGUCUGCAUGCCGCCGGGCGCCAUGCCUGCAGGUCGACUCUAGAAAACAUG” was tested, and the binding signal (PUM1 PUF domain R2-AFW) was 4.3 log2 enrichment (interaction score).
With “GGCUAGAACUAGUGGAUCCCCCGGCGCCCGGCGGCUCGAGCCCGGGUAAGUGUAAUUAGUCUGCAUGCCGCCGGGCGCCAUGCCUGCAGGUCGACUCUAGAAAACAUG” the binding signal (PUM1 PUF domain R3-DAK) was 3.6 log2 enrichment (interaction score).
